Out of some 190,000 compounds screened, about 45 (0.02%) were called active. No stated cut-off is given here; in the data, active means inhibition above about 40%. The list is a sample of the results.
Each compound was assayed against Bcl-2-like protein 2 (Homo sapiens) (UniProt Q92843) (assay: inhibitors of Bim binding to Bcl-W, primary screen, biochemical, multiplexed, bead-based flow cytometry (AID 952;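 further: 0% = bound tracer without compound and 100% = peptide blocker; higher means less fluorescent Bim peptide bound to Bcl-W beads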)). Details: Bim peptide-Bcl-W binding, at 10 µM, stronger effect = higher value.
Bcl-2-like protein 2 (Homo sapiens), sequence (Q92843 whole entry, looked up): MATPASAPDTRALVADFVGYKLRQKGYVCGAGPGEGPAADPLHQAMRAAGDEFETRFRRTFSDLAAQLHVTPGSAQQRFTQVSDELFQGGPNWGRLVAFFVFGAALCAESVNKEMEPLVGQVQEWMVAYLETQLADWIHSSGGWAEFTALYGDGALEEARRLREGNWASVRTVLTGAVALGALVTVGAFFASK

inhibition, inactive:
CCOC(=O)NC(=O)/C(C#N)=C\c1ccccc1 -2%
Cc1cc(C)cc(NC(=O)N2CCCCCCC2)c1 0%
Cc1[nH]c2ccccc2c1C(=O)COC(=O)c1c(-c2ccccc2)noc1C -1%
COc1cc(SC#N)ccc1N=Cc1c(C)[nH]n(-c2ccc(C)cc2)c1=O 6%
O=C(NCc1ccccc1)C1CCCN(c2nc3ccsc3c(=O)s2)C1 (stereo not given) -4%
CCN(CC)CC(=O)Nc1sc2c(c1C(=O)c1ccccc1C)CCC2 0%
O=C(Nc1nnc(-c2ccco2)o1)c1ccc(S(=O)(=O)N2CCOCC2)cc1 0%
Cc1nc(N2CCOCC2)sc1C(=O)NN 0%
CC1CCN(C(=S)c2cccc([N+](=O)[O-])c2)CC1 0%
N/C(=N\OC(=O)CCCC(=O)O)c1ncc(C(F)(F)F)cc1Cl -1%
Cc1ccc(SC(C)C(=O)NCc2ccc(F)cc2)cc1 (stereo not given) 0%
Cc1ccc(Nc2cc(C)nc3c(C)ccc([N+](=O)[O-])c23)cc1 0%
N#Cc1c(NC(=O)c2ccc(N3CCOCC3)c([N+](=O)[O-])c2)sc2c1CCCC2 -4%
Cc1cc(C)nc(-n2nc(C)cc2NC(=O)c2ccc(F)cc2F)n1 1%
CCc1nn(CCCN2CCN(c3cccc(Cl)c3)CC2)c(=O)n1CCOc1ccccc1 -5%
C/C(=N/N1CCN(Cc2cccc3ccccc23)CC1)c1cccnc1 0%
O=C1CC(c2cccc(Cl)c2)CC(O)=C1C=Nc1ccccc1 (stereo not given) -5%
Cc1cnc(C(=O)OCC(=O)N2CCc3ccccc32)cn1 0%
CC(=O)C1(C)N(O)C(C)(C)C(c2cccs2)=[N+]1[O-] (stereo not given) 0%
O=C(OCC(=O)c1cccs1)c1ccc([N+](=O)[O-])o1 0%
O=C(CCl)N(Cc1cccc([N+](=O)[O-])c1)c1cccc(Cl)c1 1%
c1ccc2c(c1)OCCOCCOCCO2 0%
CCOc1cccc2c1OC1(CCCCC1)N1N=C(c3cccnc3)CC21 (stereo not given) -4%
CCCC(=O)Nc1ccc(C(=O)N/N=C/c2ccc[nH]2)cc1 -5%
Cc1ccc(S(=O)(=O)N(C)C)cc1NC(=O)COC(=O)c1c(C)noc1C 0%
Cc1cc(/C=N/NC(=O)c2cccnc2)c(C)n1CC(C)C 1%
CC(=O)Nc1ccc(NC(=O)CSc2nnc(COc3ccccc3C)n2CC2CCCO2)cc1 (stereo not given) -2%
Cc1cc(C)n2nc(C(=O)N3CCN(Cc4ccc5c(c4)OCO5)CC3)nc2n1 -2%
C/C(=N/Nc1ccc(Cl)cc1)c1cnnc(-c2ccccc2)n1 -1%
O=C(O)/C=C/C(=O)NNc1ccc([N+](=O)[O-])cc1 5%
CCOC(=O)c1cccc(NC(=O)CCOc2ccccc2)c1 -1%
O=C(Cn1nnc2ccccc2c1=O)NCc1ccc(Cl)cc1 -1%
CSc1nc2ccccc2c(=O)n1Cc1ccc(F)cc1 0%
COc1ccc(NC(=S)NCC2CCN(c3ccc(OC)cc3)C2)cc1 (stereo not given) 0%
CCOc1ccc(N2C(=O)/C(=C/c3ccc(C)o3)N(C)C2=S)cc1 4%
O=c1[nH]n2c(-c3ccccc3)nc(O)c2c2ccccc12 -1%
COc1ccc(C(C(=O)NC2CCCCC2)N(C(=O)CCl)c2ccccc2Cl)cc1 (stereo not given) 0%
OC(CNCc1ccc(Cl)c(Cl)c1)c1ccccc1 (stereo not given) 0%
O=C(COc1ccc(Cl)cc1[N+](=O)[O-])N1CCCCC1 3%
Cc1nccn1CC(=O)N/N=C/c1ccc(O)c(O)c1 -5%
CN(Cc1nc2ccc(F)cc2[nH]1)Cc1nc(CC2CC2)no1 -6%
Nc1nnc(SCC(=O)OCc2ccc(Cl)c(Cl)c2)s1 3%
CN(C)CCOc1cccc(Br)c1 -3%
Clc1cc(-c2ccc(/C=N/n3cnnc3)o2)ccc1Br 0%
CCC(=O)N(Cc1cc2ccccc2[nH]c1=O)c1ccc(OC)cc1 0%
CCOC(=O)c1cnc2c(c(C)nn2CC)c1Cl -1%
CN(C)/N=C/c1cn(-c2ccccc2)nc1-c1cccnc1 1%
Cc1cc(C)n(-c2ccc(C(=O)O)cc2[N+](=O)[O-])n1 0%
CCCCNC(=O)C1CCC(CNS(=O)(=O)c2ccc(NC(C)=O)cc2)CC1 (stereo not given) 1%
C=CCn1c(=NC(=O)c2cccs2)sc2cc(NC(C)=O)ccc21 0%
O=C(NNC(=S)NCc1ccccc1)c1ccc(OC(F)F)cc1 1%
CC(=O)c1cccc(-n2nnnc2SCC(=O)NNC(=O)C2CCCCC2)c1 0%
CC(=O)c1cc(C#N)c(SCC(=O)Nc2nccs2)nc1C -1%
COCCNC(=O)c1ccc(-n2c(SCc3cccnc3)nc3ccccc3c2=O)cc1 -4%
CCCCN(CC)CCNC(=O)CCNC(=O)Cn1ccc2ccccc2c1=O -2%
CCN(CC(=O)NCc1cccs1)S(=O)(=O)c1ccc(NC(C)=O)cc1 0%
CN(CCC1CCOCC1)Cc1cn[nH]c1-c1ccc(-c2ccccc2)cc1 -1%
O=C(NC(=S)N1CCN(Cc2ccccc2)CC1)c1ccccc1 -3%
CCOC(=O)c1c(NC(=O)C(C)Sc2c[nH]c3ccccc23)sc2c1CCC2 (stereo not given) -3%
COc1cc(NC(=S)NCc2ccco2)c(OC)cc1Cl -1%
O=C(c1ccc(F)cc1)c1cn(Cc2ccc(F)cc2)c2cc3c(cc2c1=O)OCCO3 -4%
COc1cc(C)c(S(=O)(=O)N2CCOCC2)c(C)c1C -3%
Cc1nnsc1C(=O)N/N=C/c1cccc(C(F)(F)F)c1 -2%
CCOC(=O)c1[nH]c2c(c1-c1ccccc1)C(=O)CC(c1ccc(Cl)cc1)C2 (stereo not given) -3%
COc1ccc(N=C2SC(C(=O)Nc3ccc(F)cc3)CC(=O)N2C)cc1 (stereo not given) 0%

From PubChem BioAssay AID952 (NMMLSC, 2007)
